{"source": "PubChem BioAssay AID651813", "about": "(National Center for Advancing Translational Sciences (NCATS), 2012)", "note": "Out of some 2,100 compounds screened, about 1,100 (52%) were called active. Not shown: some 27% with an inconclusive outcome. The set was probably picked from earlier hits. Some of the results follow. Unmarked numbers belong to inactive results. Calls come from the whole dose curve; as a rule, active = well fitted inhibition curve with a large enough effect; inconclusive = small, poorly fitted or top-dose-only effect; inactive = no such curve, though single readings can be large or run the other way. Potency is the fitted concentration of half-maximal effect.", "data": [{"biological_target": "DNA dC->dU-editing enzyme APOBEC-3G (Homo sapiens) (UniProt Q9HC16)", "sequence (Q9HC16 whole entry, looked up)": "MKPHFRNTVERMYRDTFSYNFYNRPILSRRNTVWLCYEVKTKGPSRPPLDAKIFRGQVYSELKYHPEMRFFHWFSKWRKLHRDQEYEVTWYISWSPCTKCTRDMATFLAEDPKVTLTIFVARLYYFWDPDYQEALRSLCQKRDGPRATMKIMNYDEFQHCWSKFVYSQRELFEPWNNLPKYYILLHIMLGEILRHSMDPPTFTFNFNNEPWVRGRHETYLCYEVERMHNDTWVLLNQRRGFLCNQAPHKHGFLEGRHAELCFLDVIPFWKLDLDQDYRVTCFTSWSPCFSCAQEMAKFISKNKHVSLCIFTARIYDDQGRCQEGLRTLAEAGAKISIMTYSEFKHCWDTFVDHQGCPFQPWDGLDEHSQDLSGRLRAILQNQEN", "experiment": "qHTS for inhibitors of Vif-A3G interactions: Cherry picks counterscreen;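 note: hits raise yellow fluorescence by blocking Vif-driven A3G-eYFP degradation; nearly all actives have a fitted effect of over 70% in size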;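 for max response: max response given as percent of control signal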", "settings": "HeLa A3G-eYFP + Vif (tagged APOBEC3G with the HIV-1 protein that degrades it), eYFP fluorescence, 24 h", "how_it_was_run": "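Readout is eYFP fluorescence (488 nm excitation, 500-530 nm emission) measured on Acumen Explorer after 24 h compound exposure, several concentrations, at 37 deg C. Cells: HeLa stably co-expressing Vif and C-terminally eYFP-tagged A3G; MG132 positive control.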", "units": {"max response": "%"}, "values": [{"molecule": "CN(C)c1ccc(/C=C/c2ccnc3ccccc23)c(N)c1", "Potency": "2.91 µM (active)"}, {"molecule": "COc1ccc(-n2c(O)c(/C=N/NS(=O)(=O)c3ccc(C)c([N+](=O)[O-])c3)c3ccccc3c2=O)cc1OC", "Potency": "4.61 µM (active)"}, {"molecule": "Cc1ccc(O)c(NC(=O)c2cc(-c3ccccc3O)no2)c1", "Potency": "23.1 µM (active)"}, {"molecule": "CCOC(=O)c1ccc(NC(=O)CSc2nc(-c3cccs3)cc(C(F)(F)F)c2C#N)cc1", "Potency": "23.1 µM (active)"}, {"molecule": "COc1ccc(C)cc1Nc1c2c(nc3ccccc13)CCC2", "Potency": "0.886 µM (active)"}, {"molecule": "Cc1ccc2nc(/C(C#N)=C/c3ccc(O)c(O)c3)[nH]c2c1", "max response": 43.5}, {"molecule": "COc1ccc(S(=O)(=O)N2N=C(C)Oc3ccccc3C2=O)cc1", "Potency": "7.9 µM (active)"}, {"molecule": "COc1cccc(CNCCSc2nnnn2C)c1OCc1ccc(F)cc1", "max response": 2.02}, {"molecule": "C/C(=N/NC(N)=S)c1ccc(Br)s1", "max response": 13.4}, {"molecule": "O=c1[nH]c2ccccc2nc1/C=C(\\O)c1cccs1", "Potency": "4.61 µM (active)"}, {"molecule": "COc1cccc(/C=N/NC(=O)c2cc3c(OC)c(OC)ccc3[nH]2)c1OC", "Potency": "7.9 µM (active)"}, {"molecule": "COc1ccc(S(=O)(=O)Nc2cccc(-c3ccc4nncn4n3)c2)cc1", "Potency": "4.98 µM (active)"}, {"molecule": "O=C(N/N=C/c1cccs1)c1n[nH]c2c1CCC2", "Potency": "4.44 µM (active)"}, {"molecule": "O=C(c1ccccn1)C1CCCN(Cc2cn[nH]c2-c2cc3ccccc3o2)C1", "note": "(centres undefined)", "max response": 0.488}, {"molecule": "O=[N+]([O-])c1ccc(/C=C/C2=NN(c3ccccc3)C(c3ccco3)C2)o1", "note": "(centres undefined)", "Potency": "2.31 µM (active)"}, {"molecule": "N#Cc1ccc(-c2ccco2)nc1SCc1ccccc1", "max response": -26}, {"molecule": "Cc1ccc(S(=O)c2ccc([N+](=O)[O-])c3nonc23)cc1", "note": "(centres undefined)", "max response": 28.3}, {"molecule": "CN(C)c1ccc(/C=C/c2ccnc3c(Cl)cccc23)cc1", "Potency": "11.6 µM (active)"}, {"molecule": "CN(C)c1ccc(C2C=C(c3ccccc3)Nc3nnnn32)cc1", "note": "(centres undefined)", "Potency": "23.1 µM (active)"}, {"molecule": "COCCNC(=O)C(=O)Nc1ccc2c(c1)N(S(=O)(=O)c1cccs1)CCC2", "Potency": "6.27 µM (active)"}, {"molecule": "Nc1c(C(=O)N/N=C/c2ccccc2Cl)oc2nc(-c3ccccc3)cc(-c3ccco3)c12", "Potency": "2.91 µM (active)"}, {"molecule": "CC(C)(C)NCC(=Cc1ccccc1)C(=O)c1ccccc1", "max response": -3.58}, {"molecule": "CCS(=O)(=O)Nc1cccc(C2=NN(C(=O)c3ccco3)C(c3ccco3)C2)c1", "note": "(centres undefined)", "Potency": "14 µM (active)"}, {"molecule": "Cn1c(N)c(-c2ccccc2)c2ccc([N+](=O)[O-])cc2c1=O", "Potency": "5.59 µM (active)"}, {"molecule": "O=C(N/N=C/c1c(O)n(-c2ccc(Cl)cn2)c(=O)c2ccccc12)c1ccncc1", "max response": -19.7}, {"molecule": "NC(=O)c1ccc(Cn2c(C(=O)c3cc(Cl)c(N)c(Cl)c3)c3ccccc3[n+]2[O-])cc1", "Potency": "11.2 µM (active)"}, {"molecule": "C/C(=N\\Nc1nccnc1Cl)c1ccc(Cl)c(Cl)c1", "max response": -0.872}, {"molecule": "COc1cc(N(C)C)c(OC)cc1/C=C/c1ccnc2ccccc12", "Potency": "23.1 µM (active)"}, {"molecule": "CC[n+]1c(/C=C/Nc2ccccc2)oc2ccccc21", "Potency": "9.2 µM (active)"}, {"molecule": "COc1ccc2c(c1)/C(=C\\c1cccc(/C=C3/C(=O)Nc4ccc(OC)cc43)n1)C(=O)N2", "max response": -72.2}, {"molecule": "COc1cc2c(cc1OC)CN(C(=O)/C=C/c1cccs1)CC2", "Potency": "1.25 µM (active)"}, {"molecule": "COc1ccccc1N1CCN(c2ncnc3c2oc2ccccc23)CC1", "Potency": "3.14 µM (active)"}, {"molecule": "COc1cccc(N2CC(O)=C(c3nc4ccccc4c(=O)[nH]3)C2=N)c1", "Potency": "2.23 µM (active)"}, {"molecule": "CCc1cc[n+](-c2nc3ccccc3nc2[N-]S(=O)(=O)c2ccc(Br)s2)cc1", "Potency": "23.1 µM (active)"}, {"molecule": "CC(C)n1cnc2c(NCc3ccccc3)cc(N[C@H](C)CO)cc21", "Potency": "15.8 µM (active)"}, {"molecule": "COc1ccc(S(=O)(=O)NN(C)c2nc(C(F)(F)F)nc3ccccc23)cc1", "Potency": "7.04 µM (active)"}, {"molecule": "Cc1ccc(CSc2nc(-c3ccc(C(C)(C)C)cc3)nc3cc(=O)[nH]n23)cc1", "max response": 28.6}, {"molecule": "COc1ccc(C(=O)c2sc3nc(C)cc(-c4cccs4)c3c2N)cc1", "Potency": "20.6 µM (active)"}, {"molecule": "O=C(N/N=C/c1cccc2ccccc12)c1cc2ccccc2o1", "Potency": "9.94 µM (active)"}, {"molecule": "N#C/C(=C\\c1ccc(N2CCCCC2)o1)C(N)=O", "Potency": "15.8 µM (active)"}, {"molecule": "CC(=O)c1cc(NC(=O)c2ccc(C)cc2)c(=O)oc1/C=C/N(C)C", "Potency": "14.6 µM (active)"}, {"molecule": "COc1cc(/C=C(\\C#N)c2nc3ccccc3s2)ccc1OCC(=O)Nc1ccccc1", "Potency": "15.8 µM (active)"}, {"molecule": "CC(=O)Nc1cccc(-c2ccnc3c2CC(C)(C(=O)NCc2ccccc2)O3)c1", "note": "(centres undefined)", "Potency": "1.4 µM (active)"}, {"molecule": "CCOC(=O)Cc1csc(NC(=O)c2sc3nc4c(C)cc(C)cc4cc3c2N)n1", "Potency": "20.6 µM (active)"}]}]}
